# Measurements: PubChem BioAssay AID372 (MTDP, 2006)
# Among all 100,000 compounds or so, about 770 (0.77%) were called active. Shown is part of a subset that was picked to be rich in actives. A number with no mark means an inactive call. No stated cut-off is given here; in the data, active means inhibition above about 50%; inactive means the rest.
# Biological target: Gag-Pol polyprotein (Human immunodeficiency virus type 1 group M subtype B (isolate HXB2)) (UniProt P04585)
# Assay: RNase H inhibition, HIV 1 Gag Pol polyprotein, FRET biochemical assay, screening (AID 372)
# Conditions: HIV-1 RT RNase H, FRET RNA/DNA substrate fluorescence; at 10 µM; stronger effect = higher value
row,SMILES,inhibition
1,CCOc1ccc(NC(=O)/C(C#N)=C\c2ccc(O)c(OCC)c2)cc1,20%
2,O=c1[nH]c(=S)n(-c2ccc(Br)cc2)c(O)c1/C=C1\C=Nc2ccccc21,20%
3,COc1ccc(CNC(=O)C(=O)Nc2ccc(OC)cc2)cc1,0%
4,Cc1ccc(/C=C/C(=O)Nc2ncc(Cc3cc(Cl)ccc3Cl)s2)cc1,24%
5,COc1ccc(CCNC(=O)COc2ccc(Cl)cc2Br)cc1OC,54% (active)
6,O=C(NN=C1CCCCC1)C(=O)Nc1ccc(F)cc1,8%
7,O=C1NC(=O)N(Cc2ccccc2)C(=O)/C1=C/c1ccc(-c2ccc([N+](=O)[O-])cc2)o1,63% (active)
8,Cc1cccc(NC(=O)c2ncn[nH]2)c1C,0%
9,COc1ccc(-c2nc3ccccc3o2)cc1NC(=S)NC(=O)c1ccccc1C,53% (active)
10,CCc1ccc2oc(-c3ccc(C)c(NC(=O)COc4ccccc4)c3)nc2c1,44%
11,CCOC(=O)c1ccc2[nH]c(C)c(C/C=C(/C)Cl)c(=O)c2c1,0%
12,O=C(c1ccc(Cl)cc1)c1ccc(N2CCOCC2)c([N+](=O)[O-])c1,16%
13,CC(=O)Nc1ccc(NC(=S)NC(=O)c2cccc(Br)c2)cc1,0%
14,NC(=O)N/N=C/c1ccccc1OS(=O)(=O)c1ccc([N+](=O)[O-])cc1,11%
15,O=C1OC(/C=C/c2ccccc2)=NC/1=C/c1ccc(-c2ccc3c(c2)C(=O)NC3=O)o1,33%
16,COc1cc([N+](=O)[O-])ccc1-c1ccc(C(=O)Nc2ccc(I)cc2Cl)o1,51% (active)
17,CC1=NN(c2ccc(S(N)(=O)=O)cc2)C(=O)/C1=C\c1ccc(-c2cccc([N+](=O)[O-])c2)o1,57% (active)
18,O=C(Nc1ccc(Cl)c(-c2nc3ccccc3s2)c1)c1ccccc1F,14%
19,CC(=O)COc1ccc2c(c1)oc(=O)c1ccccc12,7%
20,O=C(CSc1nc2ccccc2s1)NNC(=S)NC1CCCCC1,56% (active)
21,Clc1ccc(CN2CCN(/N=C/c3ccc(-c4ccccc4)cc3)CC2)cc1,8%

row,SMILES,inhibition
1,O=C(c1cc(Cl)ccc1Cl)N1CCN(c2ccccc2)CC1,5%
2,O=C1C(=O)N(c2nccs2)C(c2ccccc2F)/C1=C(/O)c1ccc(Cl)cc1 (stereo unspecified),21%
3,CC1=C(C)/C(=N\S(=O)(=O)c2ccc(C)cc2)C=C(N2CCOCC2)C1=O,19%
4,NC1=NC(=O)/C(=C/c2ccc(OS(=O)(=O)c3ccc4ccccc4c3)cc2)S1,20%
5,Cn1cc(/C=C2/SC(=O)N(c3ccccc3)C2=O)c2ccccc21,12%
6,O=C1NC(=S)N(c2ccccc2)C(=O)/C1=C/c1cccn1-c1ccc(Cl)cc1,52% (active)
7,O=c1c2ccccc2c(-c2ccccc2)nn1CCc1ccccc1,53% (active)
8,Fc1ccc(-c2nnc(-c3ccc(Br)o3)o2)cc1,6%
9,COc1cc(/C=C(\C#N)C(N)=S)ccc1OCc1ccccc1,10%
10,O=C(Nc1c(Cl)cccc1Cl)c1ccccc1,7%
11,COc1cccc2cc(-c3csc(Nc4ccc(C(C)=O)cc4)n3)c(=O)oc12,14%
12,S=C(NCc1ccco1)NC1CCCC1,6%
13,COc1ccc(C(=O)CSc2nc3c(c(-c4ccc(C)o4)c2C#N)CCCC3)cc1,15%
14,CCc1ccccc1N1C(=O)/C(=C/c2ccc(N3CCCCC3)o2)C(=O)NC1=S,19%
15,Cc1cccc(C2C(=O)c3ccccc3C2=O)c1C,13%
16,CC(=O)c1c(C)nc(-c2ccc(Cl)cc2)nc1NC(=O)c1ccccc1,59% (active)
17,O=C(NC(=S)Nc1cccc(NC(=O)c2ccc(Cl)cc2Cl)c1)c1ccco1,11%
18,CCOc1cc(/C=C2\SC(=S)N(c3ccc(F)cc3)C2=O)ccc1O,18%
19,CC(NC(=O)CSCc1ccc(Cl)cc1)c1ccccc1 (stereo unspecified),6%
20,COC(=O)C1=C(C)NC2=C(C(=O)CC(c3ccc(OC)cc3)C2)C1c1cccc(OC)c1OC (stereo unspecified),11%
21,Cc1ccc(/C=C2/SC(=S)NC2=O)cc1[N+](=O)[O-],8%

row,SMILES,inhibition
1,Cc1ccc(-c2n[nH]c(=S)n2N=Cc2ccc(Cl)c(Cl)c2)cc1,18%
2,COc1ccc(C(C)=O)cc1CSc1cc(C)c2ccccc2n1,46%
3,CCCC(=O)N(c1ccc(N(C(=O)CCC)S(=O)(=O)c2ccccc2)cc1)S(=O)(=O)c1ccccc1,1%
4,COc1ccc(C(=O)NC(=S)Nc2ccc(C)c(Cl)c2)cc1[N+](=O)[O-],5%
5,N#Cc1ccccc1COc1ccc(/C=C2/NC(=S)NC2=O)cc1,23%
6,Cc1ccc2[nH]c(=O)c(C(=O)/C=C\c3ccc(Br)cc3)c(-c3ccccc3)c2c1,28%
7,COC(=O)c1cccc(NC(=O)CC(=O)c2ccccc2)c1,0%
8,CCCc1cc2c(-c3ccccc3)cc(=O)oc2cc1OCc1ccc(C(=O)O)o1,59% (active)
9,Cc1ccc(C(=O)NC(=S)Nc2ccc(-c3nc4cc(C)c(C)cc4o3)cc2)cc1,10%
10,COc1ccc(N2CCSC2c2ccco2)cc1 (stereo unspecified),0%
11,CC1=C(C(=O)OC2CCCCC2)C(c2ccccc2[N+](=O)[O-])C2=C(CCCC2=O)N1 (stereo unspecified),10%
12,COc1ccc(Cc2nc3ccccc3c(=O)n2/N=C/c2cccs2)cc1OC,23%
13,O=C1OC(c2ccccc2)=C/C1=C/c1ccc([N+](=O)[O-])cc1,2%
14,Cc1ccc(C(=O)Oc2ccccc2C(=S)N2CCOCC2)cc1,0%
15,Cc1ccc(C(=O)Nc2ccc(-c3nc4cc5ccccc5cc4[nH]3)cc2)cc1[N+](=O)[O-],80% (active)
16,OC(COc1ccccc1Cl)Cn1cnc2ccccc21 (stereo unspecified),5%
17,CC1CCN(Cc2c(O)ccc3c(=O)c(-c4ccc(Cl)cc4)coc23)CC1,0%
18,O=C1NC(=O)N(c2cccc(Br)c2)C(=O)/C1=C/c1cc(Cl)c(O)c(Cl)c1,10%
19,COc1cc(C=O)ccc1OCCCCOc1cccc(Oc2ccccc2)c1,44%
